The text below walks through data of ChEMBL document CHEMBL3433997, “St. Jude Leishmania screening dataset” (2016).

What all share (format): functional
Assay [1] deals with Solute carrier family 2, facilitated glucose transporter member 1 (Homo sapiens) (UniProt P11166). The assay is described as follows: ST_JUDE_LEISH: Cytotoxicity at 2uM final concentration against transgenic Leishmania Mexicana promastigotes LmGLUT1 that are glucose transport deficient and complemented with the human glucose transporter GLUT1. Activity is measured by DNA content using SYBR green in vitro.
Solute carrier family 2, facilitated glucose transporter member 1 (Homo sapiens), sequence (P11166 whole entry): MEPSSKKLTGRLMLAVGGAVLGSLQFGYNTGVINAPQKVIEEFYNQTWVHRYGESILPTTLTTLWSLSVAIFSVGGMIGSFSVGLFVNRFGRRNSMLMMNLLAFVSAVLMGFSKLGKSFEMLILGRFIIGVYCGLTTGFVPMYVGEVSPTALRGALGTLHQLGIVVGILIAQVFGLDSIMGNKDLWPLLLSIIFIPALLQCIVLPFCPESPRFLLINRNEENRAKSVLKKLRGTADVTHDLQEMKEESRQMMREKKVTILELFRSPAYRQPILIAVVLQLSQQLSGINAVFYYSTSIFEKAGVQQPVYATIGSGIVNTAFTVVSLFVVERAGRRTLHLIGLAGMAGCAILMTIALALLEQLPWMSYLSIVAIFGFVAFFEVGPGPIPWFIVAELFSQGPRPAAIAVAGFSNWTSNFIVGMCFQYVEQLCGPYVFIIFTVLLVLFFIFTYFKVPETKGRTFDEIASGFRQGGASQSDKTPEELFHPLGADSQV

For assay [2], the target named is Hexose transporter 1 (Plasmodium falciparum) (UniProt O97467). The assay is described as follows: ST_JUDE_LEISH: Cytotoxicity at 2uM final concentration against transgenic Leishmania Mexicana promastigotes LmPfHT that are glucose transport deficient and complemented with the Plasmodium falciparum hexose transporter. Activity is measured by DNA content using SYBR green in vitro.

For assay [3], the target named is Glucose transporter (Leishmania mexicana) (UniProt O61059). The assay is described as follows: ST_JUDE_LEISH: Cytotoxicity at 2uM final concentration against transgenic Leishmania Mexicana promastigotes LmGT2 that are glucose transport deficient and complemented with the L. Mexicana glucose transporter 2. Activity is measured by DNA content using SYBR green in vitro.

Structures are written as SMILES. Values joined by “and” are separate entries in the source; they are usually repeats but may differ in a detail not shown here. Identical values can stand only once.

Turning to `CC[C@H]1CN2CC[C@H]1C[C@H]2[C@H](O)c1cc(-c2ccc3ccccc3c2)nc2ccc(OC)cc12`, the inhibition in assay [1] was 10%; in assay [2], 4.9%; in assay [3], 3.26%.

`COC(=O)/C=C/c1ccc(CC(C)NCC(O)c2cccc(Br)c2)cc1` (centres undefined): the inhibition came out at 1.85% in assay [1], 0.16% in assay [2] and 0.91% in assay [3].

Regarding `CC[C@H]1CN2CC[C@@H]1C[C@H]2[C@H](O)c1cc(N2CCC(CO)CC2)nc2ccc(OC)cc12`, the inhibition in assay [1] worked out at 1.5%; in assay [2], 1.17%; in assay [3], 2.66%.

On to `CCN(Cc1ccccc1)CC(O)c1ccc(Cl)c(Cl)c1` (centres undefined), for which the inhibition is 0.91% in assay [1], 0.62% in assay [2] and 1.21% in assay [3].

Regarding `CC[C@H]1CN2CC[C@@H]1C[C@H]2[C@H](O)c1cc(-c2ccc(Cl)c(Cl)c2)nc2ccc(O)cc12`, the inhibition is -0.36% in assay [1], -1.15% in assay [2] and -0.47% in assay [3].

Take `Cc1cccc2c(C3CCN(CC4CCC(NC(=O)/C=C/c5ccc(Cl)c(Cl)c5)CC4)CC3)c[nH]c12` (centres undefined): the figures for the inhibition in assay [1], in assay [2] and in assay [3] were 10.9%, 9.79% and 8.09%, respectively.

As for `N=C(N)NC(=O)Nc1ccc([N+](=O)[O-])c(Cl)c1`, the results for the inhibition in assay [1], in assay [2] and in assay [3] were 0.15%, 1.53% and 0.59%, respectively.

Consider `CCCCCCCn1c(=O)c(C(=O)Nc2c(C)cccc2C)c(O)c2ccccc21`, for which the inhibition in assay [1] is 2.89%; in assay [2], 1.98%; in assay [3], 3.35%.

As for `O=C(/C=C/c1ccc(Cl)c(Cl)c1)NCC1CCC(CN2CCC(c3c[nH]c4ccccc34)CC2)CC1` (centres undefined), the inhibition in assay [1] was 2.37%; in assay [2], -3.01%; in assay [3], 1.76%.

Turning to `CCOC(=O)c1ccc(CC(C)NCC(O)c2cccc(C(F)(F)F)c2)cc1` (centres undefined), the inhibition was -2.26% in assay [1], -1.71% in assay [2] and -0.87% in assay [3].

`CC[C@H]1CN2CC[C@H]1C[C@@H]2[C@@H](O)c1ccnc2ccccc12`: the inhibition in assay [1] was -0.01%; in assay [2], 0.66%; in assay [3], -1.98%.

`COc1c(F)cc(CC(C)NCC(O)c2cccc(Cl)c2)cc1F` (centres undefined): the inhibition is -0.28% in assay [1], -0.81% in assay [2] and -3.56% in assay [3].

With `COc1cc(CN2CCN(c3ccnc(N(C)C4CCN(C)CC4)n3)CC2)cc(Cl)c1O`, the values for the inhibition in assay [1], in assay [2] and in assay [3] were 5.87%, 7.29% and 6.73%, respectively.

Take `CC(Cc1ccc(OCCOc2ccccc2)cc1)NCC(O)c1cccc(Cl)c1` (centres undefined): the inhibition in assay [1] was determined as 0.57%; in assay [2] it was 1.43%; in assay [3], 1.19%.

Regarding `O=C(/C=C/c1c(Cl)cccc1Cl)NC1CCC(CN2CCC(c3c[nH]c4ccccc34)CC2)CC1` (centres undefined), the inhibition in assay [1] is 5.03% and 4.85%; in assay [2], 12.9% and 2.55%; in assay [3], 6.66% and 4.94%.

In the case of `O=C(C=Cc1ccc(F)c(Br)c1)N1CCC(CN2CCC(c3c[nH]c4ccccc34)CC2)CC1`, the inhibition in assay [1] amounted to 17.6%; in assay [2] it was 15.9%; in assay [3], 13.1%.

Regarding `COc1ccc(OC)c(CNCC(O)c2cc(C(F)(F)F)cc(C(F)(F)F)c2)c1` (centres undefined), the inhibition in assay [1] is 5.31%; in assay [2], 6.21%; in assay [3] it was 3.49%.

Turning to `O=C(/C=C/c1cc([N+](=O)[O-])ccc1Cl)NC1CCC(CN2CCC(c3c[nH]c4ccccc34)CC2)CC1` (centres undefined), the inhibition in assay [1] was 2.1%; in assay [2] it was 1.69%; in assay [3], 2.13%.

For `S=C(NCC1CCCCC1)NC1CCC(CN2CCC(c3c[nH]c4ccccc34)CC2)CC1` (centres undefined), the inhibition in assay [1] is 1.87%; in assay [2], 3.66%; in assay [3], 0.26%.

Turning to `Cc1[nH]c2ccccc2c1C1CCN(CC2CCC(NC(=O)/C=C/c3ccc(Cl)c(Cl)c3)CC2)CC1` (centres undefined), the inhibition in assay [1] was found to be 6.8%; in assay [2], 6.35%; in assay [3], 7.15%.

As for `O=C(C=Cc1ccc(Br)cc1)NC1CCC(CN2CCC(c3c[nH]c4ccccc34)CC2)CC1` (centres undefined), the figures for the inhibition in assay [1], in assay [2] and in assay [3] were 2.45%, 2.86% and 4.98%, respectively.

On to `Cc1ccc(C)c(N2CCN(Cc3ccccc3O)CC2)c1`, for which the inhibition in assay [1] came out at 0.11%; in assay [2] it was 1.02%; in assay [3] it was 2.41%.

`Cc1cc(N(C)C2CCN(C)CC2)nc(Nc2ccc(Cl)cc2)n1`: the inhibition in assay [1] is 2.63%; in assay [2] it was -2.68%; in assay [3], -0.95%.

Turning to `CN1CC=C(c2c[nH]c3ccc(Oc4ccccc4)cc23)CC1`, the values for the inhibition in assay [1], in assay [2] and in assay [3] were 0.93%, 6.03% and 3.03%, respectively.

Regarding `Cc1[nH]c2ccc([N+](=O)[O-])cc2c1C1=CCN(C)CC1`, the inhibition in assay [1] amounted to 1.47%; in assay [2], 1.63%; in assay [3], 2.86%.

As for `N#Cc1c(F)cc(N2CCC(NCC[C@H](N)Cc3ccc(F)c(F)c3)CC2)cc1F`, the values for the inhibition in assay [1], in assay [2] and in assay [3] were 2.18%, 3.63% and 2.33%, respectively.

Turning to `O=C(/C=C/c1ccc(Cl)c(Cl)c1)NC1CCC(N2CCC(c3c[nH]c4ccc(O)cc34)CC2)CC1` (centres undefined), the inhibition in assay [1] is 1.81%; in assay [2], 1.52%; in assay [3], 2.5%.

For `CCCCCC(C)C(C)c1cc(O)c2c(c1)OC(C)(C)c1cnccc1-2` (centres undefined), the inhibition in assay [1] was -1.41%; in assay [2] it was 0.7%; in assay [3], -1.32%.

In the case of `CC(=O)Nc1ccc(OCCN(CC(C)C)c2ccc(C#N)c(C(F)(F)F)c2)c(Cl)c1`, the inhibition turned out to be 3.54% in assay [1], 2.7% in assay [2] and 2.53% in assay [3].

On to `O=C(NC1CCN(CC2(c3ccc(Cl)cc3)CCC2)CC1)c1cscn1`, for which the inhibition is 1.16% in assay [1], -2.56% in assay [2] and 0.83% in assay [3].

For the molecule `CC[C@H]1CN2CCc3cc(OC)c(OC)cc3[C@@H]2C[C@@H]1C[C@H]1NCCc2c1cc(OC)c(OC)c2Br`, the inhibition turned out to be 88% in assay [1], 86.6% in assay [2] and 84.7% in assay [3].

On to `COc1cc(C=CC(=O)NC2CCC(CN3CCC(c4c[nH]c5ccccc45)CC3)CC2)cc(OC)c1` (centres undefined), for which the results for the inhibition in assay [1], in assay [2] and in assay [3] were -1.01%, -2.18% and -3.65%, respectively.

For the molecule `O=C(/C=C/c1ccc(Cl)c(Cl)c1)N1CCC(CN2CCC(c3cn(CC(=O)N4CCCCC4)c4ccccc34)CC2)CC1`, the results for the inhibition in assay [1], in assay [2] and in assay [3] were 2.63%, 2.05% and -2.07%, respectively.

Usually inhibition stands for the drop in the measured response relative to a control, in per cent.
